We go through 39 compounds from PubChem BioAssay (NCATS).

SMILES strings stand for the structures. Inconclusive results are not listed. A number with no mark means an inactive call. The call rests on the fitted dose curve; in most records, active means well fitted inhibition curve with a large enough effect; inconclusive means small, poorly fitted or top-dose-only effect; inactive means flat fitted curve, though single readings scatter.
On the % scale 0 is the no-effect control and ±100 the full control effect.

Calcium and integrin-binding protein 1 (Homo sapiens), sequence (Q99828 whole entry, looked up): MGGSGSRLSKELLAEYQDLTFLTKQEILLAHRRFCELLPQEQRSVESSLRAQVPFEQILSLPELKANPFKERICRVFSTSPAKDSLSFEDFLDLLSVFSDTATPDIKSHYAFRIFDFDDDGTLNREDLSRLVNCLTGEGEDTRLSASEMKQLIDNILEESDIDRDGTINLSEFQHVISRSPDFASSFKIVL

This assay addresses Calcium and integrin-binding protein 1 (Homo sapiens) (UniProt Q99828). As to the kind of experiment: Primary qHTS for Identification of Calcium Integrin Binding Protein 1 (CIB1) Competitor (AID 1508620).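 Further: GST tagged CIB1 binding a fluorescein labelled alphaIIb integrin peptide tracer; top concentration of the series differs between compounds.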 Conditions: CIB1-GST / FITC-alphaIIb peptide fluorescence polarization; series mostly up to 114 µM; activity change, negative = inhibition: at the top concentration. An outline of the steps:
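CIB1-GST (1 uM final) and compound incubated 15 min at room temperature before adding FITC-alphaIIb peptide tracer (100 nM final). Competition for binding read by fluorescence polarization (ex 480, em 540) after another 15 min at room temperature.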
In general terms: qHTS replaces the single test concentration by a dilution series.
On to `Cc1cc(C)nc(NC(=S)N2CCN(c3cc(C(F)(F)F)nc(C)n3)CC2)c1`, for which the “activity change, negative = inhibition” value was -6.22%.

With `Cc1c(P(=S)(c2ccccc2)c2ccccc2)c2ccccc2n1C/C=C/c1ccccc1`, the “activity change, negative = inhibition” value is 2.69%.

As to `COc1cccc(C)c1NC(=O)C(OC(=O)CNC(=O)c1ccccc1)c1ccccc1` (centres undefined), the “activity change, negative = inhibition” value was 3.84%.

For `Cc1cc(NC(=O)Nc2nnc(C3CCCCC3)s2)ccc1F`, the “activity change, negative = inhibition” value is 1.06%.

`COc1ccc(C(=O)N(Cc2ccccc2)Cc2ccccc2)cc1COc1ccc(NC(C)=O)cc1`: the “activity change, negative = inhibition” value was 1.79%.

Regarding `C#CCOc1cc(C2=Nn3c(nnc3-c3cccc(OCC(C)=O)c3)SC2)ccc1OC`, the “activity change, negative = inhibition” value is -2.43%.

For the compound `Cc1ccc(OCCn2c(CCNC(=O)c3cc([N+](=O)[O-])ccc3[N+](=O)[O-])nc3ccccc32)cc1`, the “activity change, negative = inhibition” value is 3.6%.

On to `CN1C(=O)CCc2cc(S(=O)(=O)Nc3ccc(Cl)c(Cl)c3)ccc21`, for which the “activity change, negative = inhibition” value was -9.97%.

For `Cc1nc2ccccn2c1P(=O)(c1ccccc1)c1ccccc1`, the “activity change, negative = inhibition” value is 4.61%.

In the case of `O=C(Nc1ccc(Cl)c(Cl)c1)Nc1ncc(-c2ccncc2)s1`, the “activity change, negative = inhibition” value is -2.01%.

As for `Cc1csc(CNc2ncnc3ccc(-c4ccc5c(c4)OCO5)cc23)c1`, the “activity change, negative = inhibition” value is 5.38%.

`O=C1c2ccccc2NC(c2ccc(-c3cccc(F)c3)o2)N1O` (centres undefined): the “activity change, negative = inhibition” value was -8.38%.

For the compound `Cc1cc(C)nc(NC(=S)N2CCN(c3ncnc4sccc34)CC2)c1`, the “activity change, negative = inhibition” value is 0.224%.

Turning to `Cc1cncc(NC(=S)N2CCN(c3cccc(C(F)(F)F)c3)CC2)c1`, the “activity change, negative = inhibition” value was 4.35%.

On to `COc1ccc(-c2ccc(=O)n(CC(=O)NCCc3ccccc3)n2)cc1OC`, for which the “activity change, negative = inhibition” value is -4.2%.

`Cc1cc(N(C)S(=O)(=O)c2ccc(NC(=O)Cc3ccc(Cl)c(Cl)c3)cc2)no1`: the “activity change, negative = inhibition” value is -4.12%.

Turning to `c1cc2c(cc1CNc1ccc(N3CCCCC3)cc1)OCO2`, the “activity change, negative = inhibition” value was -8.68%.

Regarding `COc1cc2nc(N3CCN(C)CC3)nc(NCCN(C)C)c2cc1OC`, the “activity change, negative = inhibition” value is 2.98%.

For the compound `O=S1(=O)N=C(Oc2cccc(-c3ccccc3)c2)c2ccccc21`, the “activity change, negative = inhibition” value is 2.12%.

In the case of `COc1ccc(-c2ccc3ncnc(NCc4cccs4)c3c2)cc1`, the “activity change, negative = inhibition” value was -0.374%.

Turning to `COc1c(Cl)cccc1NC(=O)c1c(NC(=O)Cc2ccccc2)sc2c1CCCC2`, the “activity change, negative = inhibition” value is 0.681%.

Regarding `Cc1cccc(-n2cnc3cc(C(=O)N4CCCC(C)(C)C4)ccc32)c1`, the “activity change, negative = inhibition” value is -0.693%.

For the compound `COc1ccccc1C(=O)NCCc1nc2ccccc2n1CCOc1ccc(C)cc1`, the “activity change, negative = inhibition” value is 2.01%.

Turning to `COc1ccc(Cn2c(C)nnc2-c2cnn(C)c2N)cc1OC`, the “activity change, negative = inhibition” value is 1.06%.

For `Nc1ccc(Nc2cc(O)c3ncccc3c2)cc1`, the “activity change, negative = inhibition” value was -18.4%.

`CCOc1ccc(CCNC(=O)c2cc3sccc3n2Cc2cccc(C)c2)cc1OCC`: the “activity change, negative = inhibition” value is 3.52%.

`Cc1ccc(OCCn2c(CCNC(=O)C3CCCCCC3)nc3ccccc32)cc1`: the “activity change, negative = inhibition” value was 7.72%.

Take `O=C(Nc1nc(Nc2cc(F)cc(F)c2)nc(NC2CCCC2)n1)OCc1ccccc1`: the “activity change, negative = inhibition” value was -2.55%.

As to `CC(C)c1ccccc1-c1nc(NCc2ccc(-c3cccnc3)cc2)c2[nH]cnc2n1`, the “activity change, negative = inhibition” value was -3.36%.

As to `Cc1cc(C)nc(NC(=S)N2CCN(Cc3cccc4ccccc34)CC2)c1`, the “activity change, negative = inhibition” value is -18.4%.

As to `CCCCN(C)C(=O)Cn1nc(-c2ccc(C(F)(F)F)cc2)ccc1=O`, the “activity change, negative = inhibition” value was -5.11%.

Turning to `CCOc1ccccc1-c1nnc2n1N=C(c1ccc(OC)cc1)CS2`, the “activity change, negative = inhibition” value was 3.14%.

In the case of `FC(F)(F)c1ccccc1-c1nc(NCC23CC4CC(CC(C4)C2)C3)c2ccccc2n1`, the “activity change, negative = inhibition” value was -0.432%.

On to `Cc1cc2c(s1)c1cnn(Cc3ccc(C)c(F)c3)c(=O)c1n2C`, for which the “activity change, negative = inhibition” value is 8.21%.

With `O=C(O)c1cccc(-n2cccc2)c1`, the “activity change, negative = inhibition” value is -0.414%.

In the case of `Oc1cc(-c2ccc(N3CCCCC3)nc2)cc2cccnc12`, the “activity change, negative = inhibition” value was -3.03%.

Take `Cc1cc(C)nc(NC(=S)N2CCN(c3nc4ccccc4o3)CC2)c1`: the “activity change, negative = inhibition” value is -3.85%.

Take `O=c1c2ccccc2nc2sc(NCc3ccc([S+](=O)([O-])c4ccccc4)cc3)nn12`: the “activity change, negative = inhibition” value is 13%.

Take `COc1ccc(C2c3ccc(OCc4ccccc4)cc3Oc3ncn(CCN4CCOCC4)c(=N)c32)cc1OC` (centres undefined): the “activity change, negative = inhibition” value was -0.183%.
